Shown are actives, neighbours in structure and some others; about 2.4% of the full set was active somewhere.
Cruzain noTriton: blocks cruzain activity in detergent-free assay; AID 1476; 200,000 compounds, 2.3% hits; Potency, µM, inactives show max response, negative = inhibition, actives largely listed as inhibitors; purified cruzain, Z-FR-AMC fluorescence, no detergent;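 further: plate controls were enzyme without inhibitor for no effect and buffer without enzyme for full effect; nearly all actives have a fitted effect of over 40% in size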
Target sequence (P25779 123-467 limits assumed): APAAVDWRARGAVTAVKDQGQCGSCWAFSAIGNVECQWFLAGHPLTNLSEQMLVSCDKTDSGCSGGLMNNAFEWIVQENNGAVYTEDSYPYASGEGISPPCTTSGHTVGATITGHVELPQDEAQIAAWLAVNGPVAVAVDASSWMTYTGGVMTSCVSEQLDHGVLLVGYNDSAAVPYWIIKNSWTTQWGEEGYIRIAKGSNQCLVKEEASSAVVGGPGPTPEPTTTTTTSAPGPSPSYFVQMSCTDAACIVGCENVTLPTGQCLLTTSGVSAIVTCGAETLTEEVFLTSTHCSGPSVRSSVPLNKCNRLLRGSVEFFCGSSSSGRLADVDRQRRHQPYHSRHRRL
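Purified cruzain at 1.5 nM, pre-incubated 15 min with compound at room temperature in 100 mM sodium acetate pH 5.5, 5 mM DTT, 0.00005% Triton X-100. Reaction started with 2 uM Z-FR-AMC; AMC fluorescence increase over 60 s gives rate.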
Cruzain inh Det: inhibitors of Trypanosoma cruzi cruzain with detergent | 200,000 compounds, 0.43% hits | Potency, µM, for inactives: max response, negative = inhibition, usual class: inhibitors | purified cruzain, Z-FR-AMC fluorescence, 0.01% Triton;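 further: plate controls were neutral wells for no effect and buffer without enzyme for full effect; nearly all actives have a fitted effect of over 40% in size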
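Sodium acetate buffer (100 mM, pH 5.5) containing 5 mM DTT and 0.01% Triton X-100 hosted 1.5 nM cruzain and test compound for 15 min at room temperature. Cleavage of 2 uM Z-FR-AMC was then tracked by fluorescence.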
The depositor's hits bear a star; ? = inconclusive. The call rests on the fitted dose curve; in most records, active means well fitted curve in the direction sought with a large enough effect; inconclusive means small, poorly fitted or top-dose-only effect, or another doubt; inactive means no such curve, though single readings can be large; an effect the other way counts as inactive or inconclusive. Potency means the concentration at half of the fitted maximal effect.

SMILES | Cruzain noTriton | Cruzain inh Det
CCc1ccc(Oc2coc3cc(OCC(=O)Nc4cc(C)ccc4C)ccc3c2=O)cc1 | 25.1µM* | 2.2%
COc1ccc(NC(=O)CN2C(=O)C(C)N=C(c3ccccc3)c3ccccc32)cc1OC (stereo not given) | ? | -0.7%
COc1ccc(S(=O)(=O)N(CC(=O)Nc2cccc(C)c2)c2ccc(C)cc2)cc1OC | 28.1% | -5.0%
CCOc1ccc(N2C(=O)C3C(C2=O)C3(c2ccccc2)c2ccccc2)cc1 (stereo not given) | -9.9% | -5.0%
COc1cccc(/C(O)=C/c2nc3ccc(C(=O)NCCc4cccc(C)c4)cc3[nH]c2=O)c1 | 20µM* | -2.6%
Cc1cccc2nc(CSc3nc4ccc([N+](=O)[O-])cc4[nH]3)c(Br)n12 | 3.16µM* | -6.7%
Cc1ccc(CNC(=O)C2CCN(Cc3nc(-c4cccc(Br)c4)oc3C)CC2)cc1 | ? | 0.7%
CNC(=O)c1[nH]cnc1C(=O)Nc1ccc(C)cc1 | -12.2% | -1.5%
Cc1ccc(NC(=O)c2nc[nH]c2C(=O)Nc2ccc(C)cc2)cc1 | 7.94µM* | 3.3%
Cc1cc(N2CCC(C)CC2)nc2ccc(NC(=O)CCC(=O)N3CCN(c4cccc(C(F)(F)F)c4)CC3)cc12 | ? | 12.6µM*
Cc1ccccc1N1CCN(S(=O)(=O)C[C@]23CCC(CC2NC(=O)[C@@H](N)CCS(C)(=O)=O)C3(C)C)CC1 (stereo not given in full) | 9.4% | -2.0%
c1ccc2c(CSc3nnc(-c4ccncc4)o3)cccc2c1 | 20.3% | -9.3%
Cc1ccccc1NC(=O)N1CCc2c(sc3c2CCCC3)C1c1ccccc1 (stereo not given) | ? | -0.4%
Cc1ccc(NC(=O)C2CCCN(c3nnc(-n4c(C)ccc4C)s3)C2)c(C)c1 (stereo not given) | 8.8% | -2.6%
O=C(CSc1ccccc1)Nc1ccc(N2CCN(c3ccccc3)CC2)c(F)c1 | 12.6µM* | 9.0%
CCOC(=O)c1c(NC(C)=O)sc2c(O)cccc12 | 3.0% | -4.3%
O=C(NNC(=O)c1cc(-c2ccccc2)nc2ccccc12)Nc1cccc(Cl)c1 | 20µM* | -0.3%
O=[N+]([O-])c1ccc(S(=O)(=O)N2CCn3cccc3C2c2ccccc2F)cc1 (stereo not given) | ? | -8.0%
O=c1oc(-c2cccs2)nc2sc3c(c12)CCCC3 | ? | 3.4%
CCCCNc1nc(C)nc2c1nc(-c1ccccc1)n2CCCN(C)C | -3.8% | -16.0%
Cc1ccc(-c2cc3nc(-c4ccccc4)cc(N4CCOCC4)n3n2)cc1 | ? | -7.4%
O=C(NC(=S)Nn1cnc2c(cnn2-c2ccccc2)c1=O)c1ccc(Oc2ccccc2)cc1 | 25.1µM* | -1.8%
Nc1c(-c2cccs2)cnn1-c1nc(-c2ccc(F)cc2)cs1 | -21.2% | 5.7%
CCOC(=O)/C(C#N)=C/c1c[nH]c2ccccc12 | 0.9% | -14.9%
Cc1c(Cl)cccc1NC(=O)CCS(=O)(=O)c1cccc2nsnc12 | 7.7% | -3.0%
SMILES | Cruzain noTriton | Cruzain inh Det
Fc1ccc(NC(=S)N/N=C/c2cccc(Br)c2)c(F)c1 | 25.1µM* | -5.1%
O=C(N/N=C/c1ccc[nH]1)c1ccccc1[N+](=O)[O-] | -10.0% | -3.8%
CCc1cccc(NC(=O)c2c(C)oc3ncnc(N4CCCCC4)c23)c1 | 21.5% | -8.3%
Cc1ccc(S(=O)(=O)c2c(COC(=O)c3ccccc3Cl)c(-c3ccccc3)nn2C)cc1 | 20µM* | 3.1%
Cc1cc(C)c(Cn2c3ccccc3c3cnn(CC(=O)NC4CCC(C)CC4)c(=O)c32)c(C)c1 (stereo not given) | 2µM* | -2.2%
COc1ccc(C2CC(c3cccs3)=NN2C(=O)CSc2nc3c(cnn3-c3ccccc3)c(=O)[nH]2)cc1 (stereo not given) | 31.6µM* | -8.8%
CCC(=O)C(C(=O)OC)[C@H](CCc1ccccc1)NC(=O)OC (stereo not given in full) | -6.1% | 4.2%
CC(C)(C)C1CCc2c(sc3nc(-c4cc5cc(Br)ccc5oc4=O)[nH]c(=O)c23)C1 (stereo not given) | 25.2% | -0.3%
CCCOc1ccc(-c2cccc(NS(=O)(=O)c3ccc(CC)cc3)c2)nn1 | -25.8% | -8.8%
Cc1cccc(C)c1NC(=O)c1sc(-n2nc(C)c(Cc3ccc4c(c3)OCO4)c2C)nc1C | -8.1% | -0.1%
CN(C)c1ccc(-c2nc(-c3ccncc3)no2)cc1[N+](=O)[O-] | -6.0% | -2.4%
COc1ccc(CNC(=O)c2ccc(-c3nc(CSc4ccccc4)c(C)o3)cc2)c(OC)c1 | -12.8% | -4.1%
Cc1c(Cc2ccccc2)sc(/N=C/c2c(O)ccc3ccccc23)c1C(N)=O | -19.4% | -8.2%
Cn1nc(-c2ccccc2)c(CSc2ccccc2Cl)c1Cl | -0.3% | 2.7%
CC(C)c1ccc(NC(=O)CSc2nc3c(c(=O)[nH]2)CCC3)cc1 | 12.6µM* | 2.3%
CSCCC(NC(=O)c1ccc([N+](=O)[O-])cc1Cl)C(=O)OCC(=O)C12CC3CC(CC(C3)C1)C2 (stereo not given) | 25.1µM* | 28.2µM*
COC(=O)c1ccc(/C=C(\C#N)c2nc3ccccc3s2)cc1 | 11.7% | 3.1%
CCOc1ccc2nc(/N=C/c3nc(-c4ccc(Br)cc4)oc3O)sc2c1 | 7.94µM* | 1.6%
CCOC(=O)c1c(C)[nH]c(C)c1S(=O)(=O)N1CCCC(C(=O)Nc2ccc(OC)c(OC)c2)C1 (stereo not given) | -6.3% | -1.9%
O=C(NCCC1=CCCCC1)c1ccc2c(c1)ncn2-c1cccc(Cl)c1 | 17.3% | 1.1%
Cc1ccc2scc(N3CCCCC3)c(=O)c2c1 | -1.3% | -4.4%
CCOC(=O)c1sc(Nc2nc3cc4c(cc3s2)OCO4)cc1C | 25.1µM* | -6.9%
C[C@@]1(C(NC(=O)Cc2ccccc2)c2ccc(-c3ccccc3)cc2)C[C@H]1C1CCCCC1 (stereo not given in full) | 2.6% | 3.9%
O=C(Nc1ccc(F)cc1)Nc1ccc(N2CCCC2)c(S(=O)(=O)Nc2ccccc2Cl)c1 | 3.16µM* | -1.3%
Clc1ccc2nc(N3CCN(c4ccccc4)CC3)sc2c1 | 20µM* | -0.3%
SMILES | Cruzain noTriton | Cruzain inh Det
Brc1cccc(-c2nnc(SCc3nc4ccccc4[nH]3)o2)c1 | 12.6µM* | 14.1µM*
CC/C=C\C/C=C\C/C=C\C/C=C\C=C\C(O)CCCC(=O)O (stereo not given) | 4.2% | -1.0%
CC(C)c1ccc(OCC(=O)Nc2ccc(S(=O)(=O)Nc3ncccn3)cc2)cc1 | ? | 0.8%
CC(C)CCC(C)N=Cc1c(O)n(Cc2ccccc2)c(=O)c2ccccc12 (stereo not given) | ? | 0.5%
CCOc1ccc(CNS(=O)(=O)c2ccc(-c3cc(C(F)(F)F)on3)s2)cc1 | -18.5% | 0.4%
CCOc1ccc(C(=O)Nc2cccc(C(=O)OCc3cc(=O)n4cc(C)sc4n3)c2)cc1 | 0.6% | 2.0%
CCOc1ccccc1NC(=O)c1ccc2c(Cl)c3c(nc2c1)CCC3 | -4.8% | -1.0%
COc1ccc(OC)c(NC(=O)c2nnn(CC(=O)Nc3ccc(C(C)C)cc3)c2N)c1 | -24.4% | -4.6%
O=C(Nc1cccc(-c2nc3ccccc3[nH]2)c1)c1ccco1 | -10.5% | -6.6%
Cc1cc(C(=O)CSc2nnnn2-c2ccccc2)c(C)n1CCc1ccccc1 | -9.3% | 0.5%
CCc1ccc(S(=O)(=O)c2nnn3c2nc(Nc2ccc(F)cc2)c2cc(Cl)ccc23)cc1 | 5.7% | 0.4%
CCNc1ncc2nc(C)c(=O)n(C[C@H]3CCCO3)c2n1 | ? | 20µM*
